target: Tyrosine-protein kinase ABL1 (Homo sapiens) (UniProt P00519); details: Compound concentration 20.0 uM, Protein concentration 2.0 uM, Result type QC Liability
Sequence (P00519 whole entry): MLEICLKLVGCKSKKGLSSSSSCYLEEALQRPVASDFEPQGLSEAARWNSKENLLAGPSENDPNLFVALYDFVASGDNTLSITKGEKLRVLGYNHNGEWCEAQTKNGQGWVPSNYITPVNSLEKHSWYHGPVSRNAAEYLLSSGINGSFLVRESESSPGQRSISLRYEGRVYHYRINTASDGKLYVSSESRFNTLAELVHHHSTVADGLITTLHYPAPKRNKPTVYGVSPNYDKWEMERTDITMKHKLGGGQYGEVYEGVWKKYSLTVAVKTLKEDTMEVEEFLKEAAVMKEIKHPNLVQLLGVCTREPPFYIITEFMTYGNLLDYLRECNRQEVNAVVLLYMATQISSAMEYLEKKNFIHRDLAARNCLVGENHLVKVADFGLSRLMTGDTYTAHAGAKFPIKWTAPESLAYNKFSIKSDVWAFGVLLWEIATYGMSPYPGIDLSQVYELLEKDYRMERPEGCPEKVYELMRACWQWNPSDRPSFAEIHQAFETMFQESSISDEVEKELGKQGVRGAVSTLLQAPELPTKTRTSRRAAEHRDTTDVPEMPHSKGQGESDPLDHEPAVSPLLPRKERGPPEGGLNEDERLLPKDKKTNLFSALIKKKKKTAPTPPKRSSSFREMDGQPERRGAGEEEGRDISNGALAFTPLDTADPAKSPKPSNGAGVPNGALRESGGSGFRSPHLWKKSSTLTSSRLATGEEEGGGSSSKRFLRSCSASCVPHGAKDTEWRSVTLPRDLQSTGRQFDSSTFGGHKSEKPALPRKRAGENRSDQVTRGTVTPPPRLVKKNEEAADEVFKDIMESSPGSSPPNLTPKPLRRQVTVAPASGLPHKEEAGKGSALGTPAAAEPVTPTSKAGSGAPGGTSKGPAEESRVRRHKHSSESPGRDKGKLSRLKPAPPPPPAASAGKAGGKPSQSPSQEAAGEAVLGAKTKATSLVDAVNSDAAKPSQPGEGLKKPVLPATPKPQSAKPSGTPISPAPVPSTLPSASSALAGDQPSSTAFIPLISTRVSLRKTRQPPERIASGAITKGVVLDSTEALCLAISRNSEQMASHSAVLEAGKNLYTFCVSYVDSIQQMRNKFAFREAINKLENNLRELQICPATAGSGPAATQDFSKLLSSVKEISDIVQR

Row | Compound | ΔTm
1 | O=C1CN(c2ccccc2F)C(NCCN2CCOCC2)=C1c1nc2cc(Br)ccc2c(=O)[nH]1 | 0.38 °C
2 | CCN(CC)C/C=C/C(=O)Nc1cc2c(Nc3ccc(F)c(Cl)c3)ncnc2cc1OCC1CC1 | 7.73 °C
3 | Cn1cc(Nc2nccc(N3CC4CCC(C3)N4C(=O)[C@@H]3CC3(F)F)n2)cn1 | 1.98 °C
4 | O=C(Cc1ccccc1[N+](=O)[O-])Nc1ccc(-c2ccc(C(O)(C(F)(F)F)C(F)(F)F)cc2F)cc1 | 0.67 °C
5 | N=C(N)NCCC[C@H](NC(=O)CC1(CC(=O)N2CCN(C(c3ccccc3)c3ccccc3)CC2)CCCC1)C(=O)NCc1ccccc1 | -0.53 °C
6 | COC(=O)c1sccc1S(=O)(=O)Nc1ccc(Nc2ccccc2)cc1OC | 0.48 °C
7 | O=C(O)CCC/C=C\C[C@@H]1[C@@H](/C=C/[C@@H](O)COc2cccc(C(F)(F)F)c2)[C@H](O)C[C@@H]1O | 0.54 °C
8 | CC(C)(O)CNC(=O)N1C(=O)N(c2cccc(C(F)(F)F)c2)C2=C(C(=O)CC2)[C@@H]1c1ccc(C#N)cc1 | 0.02 °C
9 | O=C(Nc1snnc1C(=O)Nc1ccc(N2CCCC2)cc1)c1cncc(C(F)(F)F)c1 | 0.66 °C
10 | CCc1c(-c2ccc3[nH]ncc3c2)cnc(N)c1-c1ccc(O)cc1 | 1.38 °C
11 | COc1cc(-c2cc3ncccc3c(O[C@@H](C)[C@H]3CNC(=O)C3)n2)cc(OC)c1OC | 0.48 °C
12 | Cc1cccc(-c2nn3c(c2-c2ccnc4ccc(C(N)=O)cc24)CCC3)n1 | 1.72 °C
13 | Cc1[nH]nc(C(F)(F)F)c1Cc1sc2c(c1C(=O)N1C[C@](C)(O)CO1)c(=O)n(C)c(=O)n2C(C)C | 0.24 °C
14 | O=C(NCCN1CCOCC1)c1ccc2nn(CCOc3ccc(Cl)cc3)cc2c1 | 0.88 °C
15 | COc1c(NC(=O)c2cc3cccc(Oc4ccnc(C(=O)N5CCN(C)CC5)c4)c3n2C)cc(C(C)(C)C)cc1NS(C)(=O)=O | 0.38 °C
16 | CC(C)N(C(=O)C1CCOCC1)c1cc(F)c(Oc2ncc(Cn3nccn3)cc2C(F)(F)F)cc1C(=O)O | -0.75 °C
17 | Cc1cc(NC(=O)c2cccc(NC(=O)/C=C/CN(C)C)c2)ccc1Nc1nccc(-c2cccnc2)n1 | 3.79 °C
18 | CN1CC(=O)N(C)c2cnc(Nc3ccc(NC(=O)Nc4cccc(C(=O)O)c4)cc3)nc21 | 0.56 °C
19 | N[C@@H]1CCCN(c2c(/C=C3\SC(=O)NC3=O)cccc2-c2ccccc2)C1 | -0.18 °C
20 | CCCCCCCC/C=C\CCCCCCCC(=O)NCCO | -1.47 °C

Row | Compound | ΔTm
21 | CNC(=O)c1cccc(-c2ccc3c(N4CCOC[C@@H]4C)nc(N4CCOC[C@@H]4C)nc3n2)c1 | 0.83 °C
22 | Cc1cc(C2CCCNC2)ccc1Nc1ncc(Br)c(NCc2cccc3c2C(C)(C)C(=O)N3)n1 (centres undefined) | 1.52 °C
23 | CCC(=O)N[C@H]1CC[C@@H](C(=O)N(C)c2ccc(-c3nc4ccccc4o3)cc2)C1 | 0.73 °C
24 | Cc1nn(-c2nc3ccc(Cl)c(Cl)c3[nH]2)c(O)c1C1OC(=O)c2ccccc21 (centres undefined) | -0.04 °C
25 | CC(C)(C)NC(=O)c1cncn1C1CCN(c2ccc(-c3nnc(C(F)(F)F)o3)cn2)CC1 | 1.4 °C
26 | CN[C@@H](C)C(=O)N[C@H](C(=O)N1CCC[C@H]1C(=O)N[C@@H]1CCCc2ccccc21)C1CCCCC1 | 0.2 °C
27 | CC1(C)C[C@@H]1C(=O)N/C(=C\CCCCSC[C@H](N)C(=O)O)C(=O)O | 0.34 °C
28 | CNc1nc(-c2ccc3c(N)n[nH]c3c2)cc(N2C[C@@H](C(=O)NC3CCCCC3)CC[C@H]2C)n1 | 0.49 °C
29 | CCNC1=N[C@@H]2[C@@H](O)[C@H](O)[C@@H](CO)O[C@@H]2S1 | 0.07 °C
30 | CCOc1ccc(S(=O)(=O)Nc2ccc(Cl)cc2C#Cc2cnc(C(=O)O)cc2OC)c2ncccc12 | -0.94 °C
31 | CN(C)[C@H]1CC[C@H](Nc2ncc3ncnc(Nc4ccc(F)c(Cl)c4)c3n2)CC1 | 3.21 °C
32 | COc1ncc(-c2cc(-c3ncc(CN4C[C@@H](C)O[C@@H](C)C4)o3)c3cn[nH]c3c2)cc1NS(C)(=O)=O | 0.42 °C
33 | COc1ccccc1Nc1nc(-c2nn(Cc3c(F)cc(OCCCO)cc3F)c3ccccc23)ncc1OC | 0.26 °C
34 | CCOC(=O)N1CCC(CN(Cc2ccc(Cl)cc2)Cc2ccc([N+](=O)[O-])s2)C1 (centres undefined) | 0.47 °C
35 | COc1ccc(CSc2nnc(-c3ccc4ncsc4c3)o2)cc1C(F)(F)F | -6.63 °C
36 | O=C(Nc1ccc(C(O)(C(F)(F)F)C(F)(F)F)cc1)c1ccc(C(F)(F)F)cc1 | 0.76 °C
37 | COc1cc(-c2cncc(-c3ccc(N4CCN(C(C)C)CC4)cc3)c2C)cc(F)c1C(=O)N1CCCC1 | 0.7 °C
38 | CN1CCN(C(=O)c2ccc3cc2OCCOCCNc2ccn4ncc-3c4n2)CC1 | 1.92 °C
39 | CC(C)Nc1ncnc2cc(OCc3cccc([S@@](C)(=N)=O)c3)c(Br)cc12 | 2.87 °C
